In the library only some 22% were active in any assay of this set; here they are far more common.
Cycloheximide cs – Cycloheximide Counterscreen for Small Molecule Inhibitors of Shiga Toxin | cell reporter, cycloheximide protein synthesis inhibition counterscreen | max response, % | 300,000 compounds, 12% hits; in the data active = max response mostly above about 13%, no sharp cut-off; inactive = mostly below about 14%; also: read at 38.3 µM for the half of the compounds with a filed dose
Shiga inhibitor – A qHTS for Small Molecule Inhibitors of Shiga Toxin. 290,000 compounds, 9.2% hits. Vero cells, Shiga toxin protein synthesis inhibition reporter. inhibition, % at 38.7 µM. AID 2315, 2010; in the data active = inhibition mostly above about 28%, no sharp cut-off; inactive = mostly below about 43%
Pf growth 96h – Primary qHTS for delayed death inhibitors of the malarial parasite plastid, 96 hour incubation | 320,000 compounds, 6.9% hits | P. falciparum luciferase reporter growth, 96 h | Potency, µM (doses to about 28.7 µM), hits mostly inhibitors
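Readout is luminescence from an integrated firefly luciferase in P. falciparum. Red cells, 2% hematocrit and 0.05% parasitemia final, were cultured with compound through two parasite generations (96 hours) at 37 C, 5% CO2.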
Pf growth 48h – Primary qHTS for delayed death inhibitors of the malarial parasite plastid, 48 hour incubation. P. falciparum luciferase growth in erythrocytes, 48 h. Potency, µM (highest dose often 28.7 µM), hits mostly inhibitors. 310,000 compounds, 5.9% hits
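First compound was added to culture medium, then infected red cells at 0.1% parasitemia and 2% hematocrit (final). After incubation at 37 C under 5% CO2, luciferase detection reagent was dispensed and light output recorded.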
LmPK inhibitor – qHTS Assay for Inhibitors of Leishmania Mexicana Pyruvate Kinase (LmPK); Q27686; purified LmPK, Kinase-Glo ATP luminescence, 1 h; Potency, µM (highest dose often 57.5 µM), most hits filed as inhibitors; 290,000 compounds, 0.37% hits
Target sequence (Q27686 whole entry, looked up): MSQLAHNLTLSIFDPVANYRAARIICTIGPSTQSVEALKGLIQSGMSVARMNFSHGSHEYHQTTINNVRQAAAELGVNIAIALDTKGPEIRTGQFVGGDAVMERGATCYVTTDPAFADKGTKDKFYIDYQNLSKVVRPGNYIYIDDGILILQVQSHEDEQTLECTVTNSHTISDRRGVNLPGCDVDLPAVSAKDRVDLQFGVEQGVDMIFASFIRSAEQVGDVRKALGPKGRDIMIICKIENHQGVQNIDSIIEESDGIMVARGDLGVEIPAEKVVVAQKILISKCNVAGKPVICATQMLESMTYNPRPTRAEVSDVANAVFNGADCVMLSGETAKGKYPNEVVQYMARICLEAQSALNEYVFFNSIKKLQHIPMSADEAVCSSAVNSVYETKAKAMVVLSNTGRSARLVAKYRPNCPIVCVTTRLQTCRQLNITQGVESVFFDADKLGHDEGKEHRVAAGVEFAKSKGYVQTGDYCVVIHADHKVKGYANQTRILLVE
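Kinase-Glo luminescence read after 1 h RT reaction of 0.1 nM LmPK with 0.5 mM PEP and 0.1 mM ADP. Activity scaled between uninhibited and enzyme-free controls.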
Each line names hits and unclear results; the compound was inactive in the other large screens. Unless noted, calls follow the shape of the dose curve; as a rule, active = well fitted inhibition curve with a large enough effect; inconclusive = small, poorly fitted or top-dose-only effect, or another doubt; inactive = no such curve, though single readings can be large or run the other way.

O=C(CSc1nc(=O)n2ccccc2n1)OCc1ccccc1	Pf growth 48h inconclusive (no result: Cycloheximide cs, Shiga inhibitor, LmPK inhibitor)
Brc1ccc(-c2cn3nc4c(nc3n2)CCCC4)cc1	Cycloheximide cs 45.8, Shiga inhibitor 121.5, LmPK inhibitor inconclusive (no result: Pf growth 96h)
Cc1ccc(CSc2nnc(-c3ccc4c(c3)OCO4)o2)cc1	none (no result: Pf growth 48h)
CCOC(=O)C1(C)NC(c2ccco2)C2C(=O)N(CC)C(=O)C21 (stereo not given)	Pf growth 96h 2.9µM
CCOc1ccc2nc(NC(=O)c3ccccn3)sc2c1	Cycloheximide cs 24, Shiga inhibitor 45, LmPK inhibitor inconclusive
O=C(CCn1c(=O)c2ccccc2n(Cc2ccccc2)c1=O)NCc1ccc2c(c1)OCO2	Pf growth 96h inconclusive (no result: Pf growth 48h)
COC(=O)c1ccc(NC(=O)C2CCCN2C(=O)OCc2ccccc2)cc1 (stereo not given)	Pf growth 96h 5.9µM
CN(C)c1ccc(NC(=O)CCCc2ccccc2)cc1	Cycloheximide cs 35.9, Shiga inhibitor 100.2 (no result: Pf growth 96h)
CCc1noc(C)c1C(=O)Nc1nc(-c2ccc(F)cc2)c(C)s1	Pf growth 96h inconclusive
c1ccc(COc2ccc(CN3CCN(c4ccccn4)CC3)cc2)cc1	Cycloheximide cs 41, Shiga inhibitor 93 (no result: Pf growth 48h)
CCc1ccc2c(CN3CCC(C(=O)OC)CC3)cc(=O)oc2c1	Cycloheximide cs 15.5 (no result: Pf growth 48h)
O=C(NCc1nc2ccccc2[nH]1)c1cccs1	Cycloheximide cs 23
Cc1cc(C(F)(F)F)c2c(N)c(C(=O)Nc3cc(C)on3)sc2n1	Cycloheximide cs 55.3, Shiga inhibitor 116.6, Pf growth 96h inconclusive
O=C(Nc1cccc(C(F)(F)F)c1)c1scc2c1OCCO2	Cycloheximide cs 38.5, Pf growth 96h inconclusive
O=C(C1=C(O)C(=O)N(CCN2CCOCC2)C1c1cccc(F)c1)c1cc2ccccc2o1 (stereo not given)	Pf growth 96h inconclusive
O=S(=O)(c1ccc(N2CCCC2)cc1)C(F)(F)F	Cycloheximide cs 28, Shiga inhibitor 72 (no result: Pf growth 96h)
CCOc1ccccc1NC(=O)C1CCN(c2ccc(S(=O)(=O)N3CCCC3)cc2)CC1	Pf growth 48h 4.65µM
CCOC(=O)CNC(=O)Cn1cnc2c(oc3ccccc32)c1=O	Cycloheximide cs 34
CC(=O)Nc1ccc(-n2c(C)nc(=O)c(-c3ccccc3)c2C)cc1	Pf growth 96h 5.22µM
CCN(CC(=O)Nc1ccc(NC(C)=O)cc1)C(=O)CCCN1C(=O)c2ccccc2C1=O	Pf growth 48h inconclusive (no result: Cycloheximide cs, Shiga inhibitor, LmPK inhibitor)
COc1ccc(C(=O)Nc2nc3ccccc3s2)c(OC)c1	Pf growth 96h 13µM, Pf growth 48h inconclusive
COc1ccc(C2C(C(C)=O)=C(C)N=c3s/c(=C\c4cc(C)n(C)c4C)c(=O)n32)c(OC)c1 (stereo not given)	Pf growth 96h 8.28µM, Pf growth 48h 9.28µM
CC(C)CCN1CCN(Cc2ccsc2)CC1CCO (stereo not given)	Pf growth 96h 13µM
CCOc1ccc(NC(=O)C2CCCN(S(=O)(=O)c3c(C)noc3C)C2)cc1 (stereo not given)	none
CC(=O)c1c(C)[nH]c(C(=O)CSc2ccc(F)cc2)c1C	Cycloheximide cs 49, Shiga inhibitor 98
Cc1ccc(N=Cc2sc(O)c3ccccc23)c(C)c1	Cycloheximide cs 34.2, Shiga inhibitor 79.6
Nc1ccc(-c2nc3ccc(N)cc3[nH]2)cc1	Cycloheximide cs 24, Pf growth 96h inconclusive
COc1cccc(NC(=O)C(C)(C)C)c1	none (no result: Cycloheximide cs, Shiga inhibitor, LmPK inhibitor)
Cc1cc(C)c2sc(N(CCCN(C)C)C(=O)c3ccc(S(=O)(=O)N4CCCc5ccccc54)cc3)nc2c1	Pf growth 96h inconclusive, Pf growth 48h 9.28µM (no result: Cycloheximide cs, Shiga inhibitor, LmPK inhibitor)
CCC(=O)N1CCN(c2ccnc3cc(Cl)ccc23)CC1	Pf growth 96h 12µM, Pf growth 48h 13µM
Cc1ccc(-c2nnnn2-c2ccc(C)cc2)cc1	none
Cc1ccc(S(=O)(=O)Oc2ccccc2/C=C2/SC(=O)NC2=O)cc1	Pf growth 96h inconclusive
O=C(CSc1ccc([N+](=O)[O-])cn1)Nc1ccccc1N1CCOCC1	Pf growth 48h inconclusive
O=C(CCNS(=O)(=O)c1c(Cl)cccc1Cl)OCC(=O)c1ccccc1F	Shiga inhibitor active

Screening results: PubChem, National Center for Advancing Translational Sciences (NCATS)
